Reference: publication PMC13494018

B1: design_598_15ab41e9-cad4-4381-8935-81f74b313fe8_13_dldesign_0_cycle1_af2pred (protein)
chain: AEKSREEGVKKAEEAAKLAKEAGLEEKAKKIKEAAKKAAKTGTDEDLKELSKTALEAAKLADPEKGAKISELRVEAAGYFELARIQ
B2: design_598_15ab41e9-cad4-4381-8935-81f74b313fe8_1154_dldesign_0_cycle1_af2pred (protein)
chain: EKAKKAAEYSSEAAKHAIKAAKLLKEAGAPQEVLNLLQEAIVNMDKAAEYYAAAMEAAKKNPELGPEIQAELKKAEEHTKKANELL
B3: design_598_15ab41e9-cad4-4381-8935-81f74b313fe8_1361_dldesign_0_cycle1_af2pred (protein)
chain: DETKKALAEMSELRHQLDAEAKWYEKHAKESEKYKEAAKEAKEGADYAKKALKKAKEGTPEEALKAAKEALEELKKKEEKVEKLFKEA
B4: design_598_15ab41e9-cad4-4381-8935-81f74b313fe8_205_dldesign_0_cycle1_af2pred (protein)
chain: DFKAKADAEATLERAEQAEKAAKKIGEELAKLAEEAKKLAEAGLKSDDPEKREALTKAARELLKELQKLGKEKKEK
B5: design_597_f3dcd2b3-c7aa-4b15-88bc-bbb8d01a18cd_2462_dldesign_0_cycle1_af2pred (protein)
chain: DPLREAAKAAVEAMGKAAKEVGLTKEASELAGLVHEALSAAKAGIHAKEILKEAAEAAKKAAEEYPEAKELFEKVAKEVEKMEKLV
B6: design_598_15ab41e9-cad4-4381-8935-81f74b313fe8_1538_dldesign_0_cycle1_af2pred (protein)
chain: KEEAKKKVEEARKLVEEAKKLIEKGEYEKGLKLAEEAAELAHKTSVKYGAGEAEKVYKEASKVISLAWAKLAEAKK
B7: design_598_15ab41e9-cad4-4381-8935-81f74b313fe8_148_dldesign_0_cycle1_af2pred (protein)
chain: MAEEAKKTSDAIREMVKIAKEAGKEVAGSPEAQKKIAAARDKAMDAVAAGEDPEEQLKKAKEEIEAVVAEEKA
B8: design_598_15ab41e9-cad4-4381-8935-81f74b313fe8_72_dldesign_0_cycle1_af2pred (protein)
chain: SELVKKASDLYRELVRKAREVAEKAGKAGDPEEAKKLAGDAVWAAQENVEEGIKIAKELGKKTGVEKEVEEFIKLMKEYAKALEEVSN
B9: design_598_15ab41e9-cad4-4381-8935-81f74b313fe8_801_dldesign_0_cycle1_af2pred (protein)
chain: AEKEKKIEELEAKAKEYEAKGKAAEAAGDYKTAAEYYEKAADAYLEMAKVDPEKAEEYIKKAQELYRKSIQYEAKASAA
B10: design_598_15ab41e9-cad4-4381-8935-81f74b313fe8_887_dldesign_0_cycle1_af2pred (protein)
chain: GEEKSRAAAEALRAATRAVRAAAATAAAADPATAAAVRAAWAAAVKADDLADAEAALRAAAAAATDPATRALLNAAADAYATIAAIA
B11: design_598_15ab41e9-cad4-4381-8935-81f74b313fe8_1360_dldesign_0_cycle1_af2pred (protein)
chain: DPAQAAFTAKAKERAEQLKALAKEFPEEAEKLTKLAEEGLKLAAGDAETQKKAAEKLQEAYELAAEARAKKA
B12: design_597_f3dcd2b3-c7aa-4b15-88bc-bbb8d01a18cd_2262_dldesign_0_cycle1_af2pred (protein)
chain: AEAEEALKAAKAAAAKAKEAADAAIADPATKAAGEKAKKLIEAREKKAEANASDVRVLQSAVEFFNHMAAALKKILA
B13: design_598_15ab41e9-cad4-4381-8935-81f74b313fe8_273_dldesign_0_cycle1_af2pred (protein)
chain: SMAKKIEEGKKLAEELREAVRTAQAIGARLDALVAADPSVAPLATEIRAKASEAIFKIADGKEEEGKALMEEATALAAAAEAAAAAAA
B14: design_597_f3dcd2b3-c7aa-4b15-88bc-bbb8d01a18cd_2241_dldesign_0_cycle1_af2pred (protein)
chain: EAAAIAKEAAAVAEEAAKKEEDPGKAEALKKAAKRIKAAAAGTKFEIASAVASAAEQAEWVGYPKEVVDKLEAKAEKIEKA
B15: design_597_f3dcd2b3-c7aa-4b15-88bc-bbb8d01a18cd_2332_dldesign_0_cycle1_af2pred (protein)
chain: SVVEEVKEEAKKAIEEGKKGDAGTAAALGYEAKALAEQKAKLYPEEAEELKKIAEEVKKEAKEIAEKKLKEKKAA
B16: design_598_15ab41e9-cad4-4381-8935-81f74b313fe8_1541_dldesign_0_cycle1_af2pred (protein)
chain: AEQEKKDEEYKEKAKKGEELAKKAKERAEKNKDDKGVLGSQAELAEHIAKALKKAAEEASEEVKPELKAAAEKAKKVAKYAEELA
B17: design_598_15ab41e9-cad4-4381-8935-81f74b313fe8_231_dldesign_0_cycle1_af2pred (protein)
chain: AEAELARAREVAKRVAEKLREAAKEAEKIDPEVAEKGRKVAEAAEAATAGTVEEIAAATQEARQALAEAEFLVKK
B18: design_598_15ab41e9-cad4-4381-8935-81f74b313fe8_1370_dldesign_0_cycle1_af2pred (protein)
chain: AEFAVKILETLAERVPPEYAVVAREAAEIVKEKGAEGAREAARLVREAAERNPELPEEHRKAMLNAARVLEILAEAE
B19: design_597_f3dcd2b3-c7aa-4b15-88bc-bbb8d01a18cd_2336_dldesign_0_cycle1_af2pred (protein)
chain: AQAAKVAAALAAAEKRLAISTARAKELAKKNPQAGYEYMEIRTDHMAAALAKVDPAAGAEVKARGAALAAEIKA
B20: design_598_15ab41e9-cad4-4381-8935-81f74b313fe8_1042_dldesign_0_cycle1_af2pred (protein)
chain: NLEELIKKAIKAAEKGDAKGAVTYVMDAGAEAGDMKLAVEVGRKIQELLATDPAAGKAASAALIKEAGKKFL
B21: design_598_15ab41e9-cad4-4381-8935-81f74b313fe8_790_dldesign_0_cycle1_af2pred (protein)
chain: MEKEAEKFAEEGKKKVEELKKKLEENKDNAEKNEELAKKARELAKEFEEEGKKAPEEMRKKLAEIAQEAREVAAEAKGLAIIAKEK
B22: design_598_15ab41e9-cad4-4381-8935-81f74b313fe8_1446_dldesign_0_cycle1_af2pred (protein)
chain: IDSKKASELIREAVRNAQKAGEIAKSLPNGEEIKKRVAEALLLAIDPETAEEGIKLLEELAKEAEELNPEAGKHIKEAAEHLKKFAEL
B23: design_597_f3dcd2b3-c7aa-4b15-88bc-bbb8d01a18cd_2297_dldesign_0_cycle1_af2pred (protein)
chain: MEEAEKLLKKAEEAAKKGDAETAKKLAEELRELSKKEKDKEKAAAYSEAAFEAKGYAFLAEIKQEKKKELE
B24: design_597_f3dcd2b3-c7aa-4b15-88bc-bbb8d01a18cd_2474_dldesign_0_cycle1_af2pred (protein)
chain: MKADEEAAKKAAAARDTAFDKIAAGEDPQAAYDAAKAEMKKIAEEYGVSPETKEKIEKGIKALERFAAAAAKAAA
B25: design_597_f3dcd2b3-c7aa-4b15-88bc-bbb8d01a18cd_2475_dldesign_0_cycle1_af2pred (protein)
chain: MTPLEESAAKAQEAREEAAEKEQKGKLLAEKGNYKEGAKEYKKGAEELKKAAKFAEEAGDKEAAERLKKRAERLEKLAKEYEKKAK
B26: design_598_15ab41e9-cad4-4381-8935-81f74b313fe8_121_dldesign_0_cycle1_af2pred (protein)
chain: MMEKKKKEAEIKRDAAIEQAKTIVEANKDKPFEEILEKVEKSVERFKESIEKIDPEIGKEEGEKARKESEEIVKKASEA
B27: design_597_f3dcd2b3-c7aa-4b15-88bc-bbb8d01a18cd_2357_dldesign_0_cycle1_af2pred (protein)
chain: NEEIKAKQLAGRLEALADSLKSAAEKAAKETKDPEKAKKLKEIAKEAEKAVEEAKKKIKEGKAEEAYKEGKEKVEKAKKEVEKIAKE
B28: design_597_f3dcd2b3-c7aa-4b15-88bc-bbb8d01a18cd_2339_dldesign_0_cycle1_af2pred (protein)
chain: AKALRYAGRAEIYMELAETAAKLAIEAAKKDPAEGKKYLEKMKEKVKKAVELAEKADPALAKEYEAKGKELIEKAEKAIKAQIEKA
B29: design_598_15ab41e9-cad4-4381-8935-81f74b313fe8_127_dldesign_0_cycle1_af2pred (protein)
chain: SAMDLLLEILDYNDEALKAAKEGNKEEMEKYIKKAFEIAEELGKKYGPEAEERAKRYVEKAKKEAEEIYKK
B30: design_598_15ab41e9-cad4-4381-8935-81f74b313fe8_1263_dldesign_0_cycle1_af2pred (protein)
chain: GMEEIEKRNEEVKKKAEELKKQVEKAEKLAEKGDPEGKKLAEETKKKAIELAKSNPEAEPEVKTEITEIAVEAQGIEHLMKIK
B31: design_598_15ab41e9-cad4-4381-8935-81f74b313fe8_686_dldesign_0_cycle1_af2pred (protein)
chain: SPTEMQEALTDADGYAVLAKNAGIEEVAKKAKEAAKKIKELIKQARADPSKAPELAKKAKELAKEAEKEFEKAKKEFE
B32: design_598_15ab41e9-cad4-4381-8935-81f74b313fe8_1412_dldesign_0_cycle1_af2pred (protein)
chain: DSPAMQLNEALTDAKYAADKIKEVDPSLAPEAQALYDKVKALLEKARKGDAATVAAAAKEAKALAEQAEKLLKQAKERAKKA
B33: design_598_15ab41e9-cad4-4381-8935-81f74b313fe8_1419_dldesign_0_cycle1_af2pred (protein)
chain: DIAKVTQQAQEELTEYAFKVPELKEEFDAARKESVKLGKEGASTSPEAAEKASKEIKKITEEMKKKAEEAL
B34: design_597_f3dcd2b3-c7aa-4b15-88bc-bbb8d01a18cd_2381_dldesign_0_cycle1_af2pred (protein)
chain: AAAEAAAAAAKAAAKAEAAKHLEKAFDLIADGGTVEEVEKEAEKAIEYAAKADEKYKKLAERTAKRIIENAKIAAKREEEN
B35: design_598_15ab41e9-cad4-4381-8935-81f74b313fe8_1028_dldesign_0_cycle1_af2pred (protein)
chain: SDEKLAAEASQVGLELKAEVKAGNANPEIKEKLSKEALEKAEKAVKEFEKKSPAAGKVAKEMLKKIKEAAKE
B36: design_598_15ab41e9-cad4-4381-8935-81f74b313fe8_1188_dldesign_0_cycle1_af2pred (protein)
chain: KEEEEKKKEEEWKKKADAEAAIEQGKNALEAAKKDPSKAKEAAKVAKKLAKRAPEAKEELEKIAKEAEAIGKA
B37: design_598_15ab41e9-cad4-4381-8935-81f74b313fe8_1476_dldesign_0_cycle1_af2pred (protein)
chain: SEEKKKEEEKKVKEAEKLAKKAKEAAKKGDVKTAKEYYEKAKKIAKEVKKEGSKELATKAANAAQEAYQAYREAEAKA
B38: design_598_15ab41e9-cad4-4381-8935-81f74b313fe8_88_dldesign_0_cycle1_af2pred (protein)
chain: GSAKELAEKLRYVNRKIKEAGELAKELEKAGYPEEAKKLRELAQKARDALMAGDLDAAYKAAKELEEKIKEAKKKLEA

target: VTCN1, Q7Z7D3
Sequence (Q7Z7D3 whole entry): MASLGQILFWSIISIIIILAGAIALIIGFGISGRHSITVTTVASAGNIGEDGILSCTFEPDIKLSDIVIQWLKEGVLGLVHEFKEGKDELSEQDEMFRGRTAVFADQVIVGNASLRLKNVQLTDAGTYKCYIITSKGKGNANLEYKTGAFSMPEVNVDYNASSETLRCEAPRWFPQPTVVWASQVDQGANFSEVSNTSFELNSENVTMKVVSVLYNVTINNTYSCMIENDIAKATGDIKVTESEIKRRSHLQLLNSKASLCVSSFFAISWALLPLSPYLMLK

Binding in a display sort, inactive:
B1 not found
B2 not found
B3 not found
B4 not found
B5 not found
B6 not found
B7 not found
B8 not found
B9 not found
B10 not found
B11 not found
B12 not found
B13 not found
B14 not found
B15 not found
B16 not found
B17 not found
B18 not found
B19 not found
B20 not found
B21 not found
B22 not found
B23 not found
B24 not found
B25 not found
B26 not found
B27 not found
B28 not found
B29 not found
B30 not found
B31 not found
B32 not found
B33 not found
B34 not found
B35 not found
B36 not found
B37 not found
B38 not found
